{
  "source": "PubChem BioAssay (EPA / NIEHS)",
  "key": {"TTR (gene 7276)": {"test_system": "TTR (gene 7276)", "experiment": "CCTE_GLTED_hTTR_0.125uM: CCTE's human Transthyretin (hTTR) Inhibition Assay, with 0.125uM TTR, Great Lakes Toxicology and Ecology Division (GLTED) Lab (AID 2284431)", "in_short": "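TTR at 0.125uM incubated 2 h with test chemical; displacement of bound ANSA read by fluorescence (ex 380, em 475). Activity is signal loss versus DMSO baseline.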"}, "[1]": {"experiment": "CCTE_Deisenroth_DEVTOX-GLR_Endo_CellCount: Viability Assessment in CCTE's DevTox GLR-Endo Assay, Deisenroth Lab (AID 2284420)", "in_short": "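Percent change in nuclear-stain cell counts versus 0.2% DMSO, from high-content imaging over 5 fields per well. Over a 48 h endoderm differentiation, RUES2-GLR cells received two doses 24 h apart across a 1 nM–200 uM series, with n=4.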"}, "[2]": {"test_system": "SRY-box transcription factor 17 (SOX17) Protein Expression, Deisenroth Lab, SOX17 (gene 64321)", "experiment": "CCTE_Deisenroth_DEVTOX-GLR_Pluri_SOX17: CCTE's DevTox GLR-Pluri Assay Evaluation of SRY-box transcription factor 17 (SOX17) Protein Expression, Deisenroth Lab (AID 2284427; active = hit-call score of the fitted dose curve at least 0.9, where 1 is the maximum)", "in_short": "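The endpoint is SOX17+ cells as a fraction of cell count, corrected for the 0.2% DMSO control and obtained by high-content fluorescence imaging of fixed cells. Cells were RUES2-GLR under a 48-hour endoderm differentiation, dosed twice at 24-hour intervals over 1 nM–200 uM.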"}, "[3]": {"test_system": "SRY-box transcription factor 2 (SOX2) Protein Expression, Deisenroth Lab, SOX2 (gene 6657)", "experiment": "CCTE_Deisenroth_DEVTOX-GLR_Pluri_SOX2: CCTE's DevTox GLR-Pluri Assay Evaluation of SRY-box transcription factor 2 (SOX2) Protein Expression, Deisenroth Lab (AID 2284428)", "description": "CCTE_Deisenroth_DEVTOX-GLR_Pluri assay is a cell-based, multiplex-readout assay that uses RUES2-GLR, a human pluripotent cell line, with measurements taken at 48 hours after chemical dosing in a 384-well microplateCCTE_Deisenroth_DEVTOX-GLR_Pluri_SOX2 is 1 of 4 assay components calculated from the CCTE_Deisenroth_DEVTOX-GLR_Pluri assay and it measures an the percentage of cells in an pluripotent state. Using a type of inducible fluorescent protein reporter, gain-of-signal activity can be used to understand changes in gene expression with fluorescent microscopy. The percentage of SOX2+ cells are determined by calculating the number of SOX2+ cells divided by the cell count. To generalize the intended target to other relatable targets, this assay component is annotated to the transcription factor intended target family, where the subfamily is SRY-related HMG-box.Data from the assay component CCTE_Deisenroth_DEVTOX-GLR_Pluri_SOX2 was analyzed as 1 assay endpoint. The endpoint is the percent change in the SOX2+ cell population relative to the 0.2% DMSO control in the CCTE_Deisenroth_DEVTOX-GLR_Pluri assay. Furthermore, this assay endpoint can be referred to as a primary readout, because this assay has produced multiple assay endpoints where this one serves as a measure of […].\nAll assay protocols are aligned to the DevTox GLR-Endo assay workflow. Cells are seeded into 384-well microplates for 24 hours prior to initiating differentiation in defined media for a total duration of 48 hours. A total of two chemical exposures are administered in 24-hour intervals during the 48-hour differentiation period. At the assay termination point, cells are fixed and stained with a fluorescent dye demarcating the nucleus. High-content imaging is used to acquire brightfield and fluorescent channel images across 5 fields per well. Cell identification and mean biomarker fluorescence intensities are calculated with image analysis software to determine the total cell counts for viability assessment and the biomarker expression frequency for each lineage-dependent assay. […]"}, "[4]": {"test_system": "Brachyury (BRA) Protein Expression, Deisenroth Lab, TBXT (gene 6862)", "experiment": "CCTE_Deisenroth_DEVTOX-GLR_Pluri_BRA: CCTE's DevTox GLR-Pluri Assay Evaluation of Brachyury (BRA) Protein Expression, Deisenroth Lab (AID 2284429; active = hit-call score of the fitted dose curve at least 0.9, where 1 is the maximum)", "in_short": "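Mesoderm readout after 48 h differentiation of human RUES2-GLR cells, dosed twice (24-h intervals) at 1 nM - 200 uM. BRA+ frequency from fluorescence imaging of fixed, nuclear-stained cells, DMSO-corrected.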"}, "[5]": {"experiment": "CCTE_Deisenroth_DEVTOX-GLR_Pluri_CellCount: Viability Assessment in CCTE's DevTox GLR-Pluri Assay Evaluation of Total Cell Counts, Deisenroth Lab (AID 2284430)", "in_short": "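Cytotoxicity readout: fluorescent nuclei counts by high-content imaging, expressed as percent change relative to 0.2% DMSO. Human RUES2-GLR pluripotent line differentiated 48 h, dosed twice at 24-h intervals across 1 nM - 200 uM (10 points).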"}},
  "note": "Values joined by “and” are separate entries in the source; they are usually repeats but may differ in a detail not shown here. Equal values may be shown once. Records with an inconclusive call do not appear. Active and inactive are the calls of the source. The calls were made as follows, unless noted: active = hit-call score of the fitted dose curve at least 0.9, where 1 is the maximum; inactive = score below 0.9.",
  "data": [
    {"smiles": "CCCCCCCCCCCCc1ccccc1S(=O)(=O)O", "values": [
      {"measurement": "AC50", "setting": "TTR (gene 7276)", "result": "890 nM (active)"}
    ]},
    {"smiles": "O=C(O)Cc1cc(I)c(Oc2cc(I)c(O)c(I)c2)c(I)c1", "values": [
      {"measurement": "AC50", "setting": "TTR (gene 7276)", "result": "10.4 nM (active)"}
    ]},
    {"smiles": "C[C@@H]1C[C@H]2[C@@H]3CCC4=CC(=O)C=C[C@]4(C)[C@@]3(F)[C@@H](O)C[C@]2(C)[C@@]1(O)C(=O)COP(=O)(O)O", "values": [
      {"measurement": "outcome", "setting": "[1]", "result": "inactive"},
      {"measurement": "outcome", "setting": "[2]", "result": "inactive"},
      {"measurement": "outcome", "setting": "[3]", "result": "inactive"},
      {"measurement": "outcome", "setting": "[4]", "result": "inactive"},
      {"measurement": "outcome", "setting": "[5]", "result": "inactive"}
    ]},
    {"smiles": "NC(=O)N(O)[C@@H]1C=C[C@H](Oc2cccc(Oc3ccc(F)cc3)c2)C1", "values": [
      {"measurement": "AC50", "setting": "TTR (gene 7276)", "result": "439 nM (active)"}
    ]},
    {"smiles": "CCCOC(=O)c1ccc(O)cc1", "values": [
      {"measurement": "AC50", "setting": "TTR (gene 7276)", "result": "5010 nM (active)"}
    ]},
    {"smiles": "CC[C@H](c1ccc(O)cc1)[C@@H](CC)c1ccc(O)cc1", "values": [
      {"measurement": "AC50", "setting": "TTR (gene 7276)", "result": "132 nM (active)"}
    ]},
    {"smiles": "O=C(O)c1ccccc1C(c1ccc(O)cc1)c1ccc(O)cc1", "values": [
      {"measurement": "AC50", "setting": "TTR (gene 7276)", "result": "3040 nM (active)"}
    ]},
    {"smiles": "O=[N+]([O-])c1ccc(O)cc1", "values": [
      {"measurement": "AC50", "setting": "TTR (gene 7276)", "result": "6.47 µM (active) and 8.54 µM (active)"}
    ]},
    {"smiles": "CC(C)(C)c1ccc(O)c(C(C)(C)C)c1", "values": [
      {"measurement": "AC50", "setting": "TTR (gene 7276)", "result": "9980 nM (active)"}
    ]},
    {"smiles": "NC(=O)N1C(=O)C(C(=O)c2cc(Cl)cs2)c2cc(F)c(Cl)cc21", "note": "(stereo unspecified)", "values": [
      {"measurement": "AC50", "setting": "TTR (gene 7276)", "result": "48.1 nM (active)"}
    ]},
    {"smiles": "CCCCCCCCC(=O)O", "values": [
      {"measurement": "AC50", "setting": "TTR (gene 7276)", "result": "12400 nM (active)"}
    ]},
    {"smiles": "CCc1ccc(CCOc2ccc(CC3SC(=O)NC3=O)cc2)nc1", "note": "(stereo unspecified)", "values": [
      {"measurement": "AC50", "setting": "TTR (gene 7276)", "result": "392 nM (active)"}
    ]},
    {"smiles": "CC(O)CO", "note": "(stereo unspecified)", "values": [
      {"measurement": "outcome", "setting": "[1]", "result": "inactive"},
      {"measurement": "outcome", "setting": "[2]", "result": "inactive"},
      {"measurement": "outcome", "setting": "[3]", "result": "inactive"},
      {"measurement": "outcome", "setting": "[4]", "result": "inactive"},
      {"measurement": "outcome", "setting": "[5]", "result": "inactive"}
    ]},
    {"smiles": "ClC1=C(Cl)C(Cl)(Cl)C(Cl)=C1Cl", "values": [
      {"measurement": "AC50", "setting": "TTR (gene 7276)", "result": "7090 nM (active)"}
    ]},
    {"smiles": "CC1=C(/C=C/C(C)=C/C=C/C(C)=C/C(=O)O)C(C)(C)CCC1", "values": [
      {"measurement": "AC50", "setting": "[1]", "result": "4.43 µM (active)"},
      {"measurement": "AC50", "setting": "[2]", "result": "14.1 µM (active)"},
      {"measurement": "AC50", "setting": "[3]", "result": "0.576 µM (active)"},
      {"measurement": "AC50", "setting": "[4]", "result": "12 µM (active)"}
    ]}
  ]
}
